Source: PubChem
PLC-beta3 inh: inhibitors of human phospholipase C beta3; Q01970; Purified PLC-beta3, fluorogenic substrate, fluorescence; inhibition, % at 12.2 µM; 370,000 tested, 0.18% active; AID 720704; in the data active = inhibition above about 11%;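 also: 0% = median of compound wells on plate and 100% = full blocker control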
ADAM10 inh: inhibitors of human ADAM10; AID 720582; 370,000 tested, 0.62% active; O14672; recombinant ADAM10, EDANS/DABCYL FRET peptide cleavage, 3 h; inhibition, % at 7 µM;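 active = inhibition above a per-campaign cutoff equal to the mean of compounds falling between control-based bounds plus 3 SD, cut at about 20% in these data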;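 also: 0% = DMSO wells while the 100% control is not disclosed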
PLC-gamma1 inh: inhibitors of human phospholipase C gamma1; P19174; purified PLC-gamma1, fluorogenic substrate, fluorescence; inhibition, % at 12.2 µM; 370,000 tested, 0.84% active; AID 720700; in the data active = inhibition above about 9.5%
proKLK7 act: activates the human kallikrein-7 zymogen; P49862; purified proKLK7, EDANS-DABCYL substrate fluorescence; 100% is mature enzyme control, 0% vehicle; activation, % at 7 µM; 370,000 tested, 0.9% active;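 active = activation above the mean of all tested compounds plus 3 SD, computed per campaign excluding outliers beyond control limits, cut at about 13% in these data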
ADAM17 inh: inhibitors of human ADAM17; P78536; recombinant ADAM17, EDANS/DABCYL FRET peptide cleavage; inhibition, % at 6.95 µM; 370,000 tested, 0.83% active; AID 720648;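 active = inhibition above the mean of compounds lying between control limits plus 3 SD, set per campaign, cut at about 8.5% in these data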;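 also: 0% = DMSO-only wells as the low control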
Target sequence (P78536 215-824 limits assumed): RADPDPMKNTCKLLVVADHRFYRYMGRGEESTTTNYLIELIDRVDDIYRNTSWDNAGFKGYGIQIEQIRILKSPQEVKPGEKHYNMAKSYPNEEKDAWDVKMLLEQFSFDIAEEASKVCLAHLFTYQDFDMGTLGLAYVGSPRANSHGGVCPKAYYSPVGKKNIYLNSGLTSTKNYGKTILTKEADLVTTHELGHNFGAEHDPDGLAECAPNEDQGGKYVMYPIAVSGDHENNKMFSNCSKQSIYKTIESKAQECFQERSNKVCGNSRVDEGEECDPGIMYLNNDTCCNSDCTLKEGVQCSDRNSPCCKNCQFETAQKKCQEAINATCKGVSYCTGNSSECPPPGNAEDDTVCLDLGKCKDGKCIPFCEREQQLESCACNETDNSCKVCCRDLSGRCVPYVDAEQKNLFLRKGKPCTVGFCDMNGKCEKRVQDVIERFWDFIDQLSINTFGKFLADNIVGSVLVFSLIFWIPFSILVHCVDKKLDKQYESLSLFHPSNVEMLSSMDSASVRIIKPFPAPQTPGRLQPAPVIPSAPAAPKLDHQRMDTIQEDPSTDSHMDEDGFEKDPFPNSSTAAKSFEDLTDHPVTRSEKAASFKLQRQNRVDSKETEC
ADAM10 confirm: confirmation of inhibitors of human ADAM10; shares compounds with ADAM10 inh; ADAM10 QFRET peptide cleavage, EDANS fluorescence; inhibition, % at 6.95 µM; 2,100 tested, 1% active;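 active = inhibition above about 20% chosen separately for each screening run, limit read from the data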;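 also: 0% = DMSO wells and 100% = marimastat wells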
ADAM17 counter: ADAM17 inhibition, counter-screen for ADAM10 exosite hits. 2,100 tested, 0.5% active. ADAM17 QFRET peptide cleavage, EDANS fluorescence. inhibition, % at 6.95 µM. shares compounds with ADAM10 inh;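 active = mean triplicate inhibition above the solvent-only control wells' mean plus 3 SD, cut at about 12% in these data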;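 also: 0% = DMSO wells and 100% = marimastat wells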
ADAM10 ctr: ADAM10 inhibition, counter-screen for ADAM17 exosite hits; shares compounds with ADAM17 inh; recombinant ADAM10, EDANS/DABCYL FRET peptide cleavage, 3 h; inhibition, % at 6.95 µM; 2,900 tested, 47% active;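 active = mean inhibition over the triplicate runs exceeds the activity threshold set in the earlier primary screen, cut at about 20% in these data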;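 also: 0% = DMSO wells and 100% = marimastat wells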
ADAM17 confirm: human ADAM17 inhibition, confirmation; shares compounds with ADAM17 inh; recombinant ADAM17, EDANS/DABCYL QFRET peptide cleavage; inhibition, % at 6.95 µM; 2,900 tested, 65% active; AID 743257;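 active = mean inhibition across replicates above the hit cutoff set in the primary screen, cut at about 8.5% in these data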;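 also: 0% = DMSO wells and 100% = marimastat wells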
Starred values were filed as active, the others as inactive; . = not tested or not shown. An excerpt weighted towards active compounds, which were near 2.9% of everything screened.

SMILES	PLC-beta3 inh	ADAM10 inh	PLC-gamma1 inh	proKLK7 act	ADAM17 inh	ADAM10 confirm	ADAM17 counter	ADAM10 ctr	ADAM17 confirm
O=S(=O)(NCCOCC(F)(F)C(F)F)c1ccc2oc3ccccc3c2c1	1.7	28.6*	5.2	-0.1	9.5*	1.2	0.1	31.8*	21.1*
O=C(Nc1ccccc1)OCCOc1ccc(Cl)cc1Cl	7.3	32.3*	6.3	0.7	12.4*	4.9	2.2	28.3*	15.2*
CCOc1ccc(Br)cc1C1=NN(C(C)=O)C(c2ccc([N+](=O)[O-])s2)O1 (stereo not given)	-13.6	-3.5	-7.2	-0.3	-3.2	.	.	.	.
Cc1cccc(NC(=O)CC2SC(=NC3CCCCC3)NC2=O)c1 (stereo not given)	-8.0	6.2	-15.6	-0.6	1.5	.	.	.	.
O=C(NCc1cccs1)C1CCC(=O)N1C1CCCCC1 (stereo not given)	-2.0	8.0	2.1	0.5	1.9	.	.	.	.
Cc1ccc(Sc2ccc(/C=N/O)cc2[N+](=O)[O-])cc1	1.0	26.7*	-0.1	0.3	9.7*	6.2	2.9	27.2*	14.8*
S=C1Nc2ccccc2CS1	1.9	-4.7	0.6	0.3	-5.0	.	.	.	.
CC(C)(C)c1cnnn1-c1ccc(NC(=O)c2ccc3c(c2)OCO3)cc1	2.3	2.4	1.0	0.2	-0.3	.	.	.	.
C[C@H]1CN([C@@H](C)CO)C(=O)Cc2cc(NC(=O)CCC(F)(F)F)ccc2O[C@H]1CN(C)Cc1ccc(C(F)(F)F)cc1	5.7	25.1*	4.3	-0.5	10.8*	2.0	1.9	26.6*	16.5*
CCCCNC(=S)NNC(=O)c1csc(C)c1CC	2.4	1.5	3.4	0.9	0.6	.	.	.	.
Cc1cc(C)c(Nc2cc(S(=O)(=O)O)c(N)c3c2C(=O)c2ccccc2C3=O)c(C)c1	5.8	23.3*	6.4	0.1	8.7*	4.0	-1.6	36.0*	17.4*
CC1(Cc2ccc(C(F)(F)F)o2)C(=O)Nc2cc(-c3ccc(F)cc3F)ccc21 (stereo not given)	-9.3	44.6*	-2.5	-0.2	12.8*	11.1	2.9	44.2*	23.5*
C#CCCCN([C@H](C(=O)OC)C(C)C)S(=O)(=O)c1ccc(F)cc1Br	4.4	8.9	1.2	-0.5	5.3	.	.	.	.
O=c1c2ccccc2n(Cc2ccco2)n1[C@@H](Cc1ccccc1)Cn1cc(-c2ccc(-c3ccccc3)cc2)nn1	-49.6	-57.1	-29.7	-9.8	-9.8	.	.	.	.
COc1ccc(NS(=O)(=O)c2ccc3oc(SCc4ccc(F)cc4)nc3c2)cc1	-0.3	25.3*	0.7	-0.5	11.4*	7.2	4.3	22.2*	12.1*
CCCCCCNC(=O)O[C@H]1Cn2c(=O)n(CCCCCC)c(=O)n2[C@@H]2CN(S(=O)(=O)c3ccc(C)cc3)C[C@]12O	-5.0	20.4*	-1.9	0.0	11.2*	13.7	3.5	39.9*	21.6*
CCOC(=O)NN1C(=O)c2ccccc2NC1c1ccc(N(C)C)cc1 (stereo not given)	-289.3	-461.6	-271.0	5.7	-152.3	.	.	.	.
COC(=O)[C@@]12C[C@@H](CC(=O)NCCC(C)C)C(=O)N(Cc3ccc4c(c3)OCO4)C1=CCC(C)(C)C2	1.9	2.0	0.4	-0.3	2.3	.	.	.	.
CN(c1ccc(C(=O)NCCSCc2ccc(Cl)cc2)cc1)S(=O)(=O)c1ccccc1	2.4	27.5*	3.4	1.1	17.7*	6.1	2.5	35.7*	15.5*
C=CCN(C)C(C#Cc1ccccc1)c1ccccc1C(F)(F)F (stereo not given)	3.7	0.0	-0.3	.	-3.0	.	.	.	.
CN(C)C(=O)CCc1ccc2c3c([nH]c2c1)[C@]1(C)[C@@H](C(=O)N2CCOCC2)C[C@H](CC(=O)NCc2ccco2)C(=O)N1CC3	1.3	-9.2	-2.1	0.9	-2.7	.	.	.	.
COc1cc(NC(=O)c2ccccc2)c(C)cc1NC(=O)CSc1nnc(-c2ccccc2F)n1-c1ccc(C)cc1	-5.2	26.0*	-3.3	0.5	11.8*	11.5	3.4	30.8*	18.1*
Cc1ccc(S(=O)(=O)Nc2cc(=O)[nH]c(SCC(=O)Nc3cccc(C(F)(F)F)c3)n2)cc1	-1.0	3.8	7.3	-0.8	-0.8	.	.	.	.
Cc1cc(C)cc(NC(=O)C2(c3ccccc3)CC2(Cl)Cl)c1 (stereo not given)	5.8	20.4*	1.9	0.2	9.9*	5.7	2.0	13.9	9.6*
CCC[C@H]1[C@@H](N(C)Cc2ccccc2)CC[C@@]23CCCN2C(=O)CCC[C@@H]13	0.5	2.7	3.9	.	0.5	.	.	.	.
SMILES	PLC-beta3 inh	ADAM10 inh	PLC-gamma1 inh	proKLK7 act	ADAM17 inh	ADAM10 confirm	ADAM17 counter	ADAM10 ctr	ADAM17 confirm
CCC(=O)N(Cc1ccco1)c1nc(C(=O)Nc2ccc(Cl)cc2)c(C)s1	-2.1	21.7*	3.2	0.7	10.8*	11.3	2.7	32.2*	17.2*
O=C(Nc1ccc(Nc2ccccc2)cc1)c1c(F)c(F)c(F)c(F)c1F	-11.2	20.2*	-0.4	0.0	14.4*	4.9	0.6	29.6*	14.3*
CN(c1ccccc1)S(=O)(=O)c1cccc(NC(=O)CSc2ncc(C(F)(F)F)cc2Cl)c1	-3.9	19.8*	2.1	0.1	10.0*	10.2	3.5	26.5*	10.3*
Cc1nn(-c2ccccc2)c2sc(C(=O)N3CCN(Cc4ccc(F)cc4)CC3)cc12	-9.4	2.8	-2.6	-0.3	2.2	.	.	.	.
Cc1ccc([C@H]2C[C@@H](n3cc(COC(=O)c4ccccc4)nn3)[C@H](O)CN2Cc2cccs2)cc1	1.2	-4.3	0.9	0.4	-3.4	.	.	.	.
Cc1ccc(C2=CCN(C)C(=O)N2c2ccc([N+](=O)[O-])cc2)cc1	-2.0	1.2	2.9	-0.5	1.9	.	.	.	.
Cc1ccc(C(=O)NCCSc2ccc(Cl)cc2)cc1S(=O)(=O)Nc1ccccc1	4.9	25.2*	3.5	-0.1	11.0*	7.5	2.5	27.0*	15.7*
CCCCCOC(=O)C1=C(C)N(C)C(=O)NC1c1cc(Br)c(O)c(OC)c1 (stereo not given)	-7.0	20.5*	0.9	0.3	10.5*	-0.7	0.6	7.6	4.9
CO[C@H]([C@H](C)/C=C/N(C)C=O)[C@@H](C)C(=O)CC[C@H](C)[C@H](O)[C@H](C)[C@H]1OC(=O)/C=C/C(C)=C/C[C@H](O)C[C@@H]2C=CC[C@@H](C[C@H](OC)[C@@]3(CO3)[C@@H](OC)C[C@@H](OC)[C@@H]1C)O2	-1.2	-1.7	-0.5	.	-2.7	.	.	.	.
O=C(COC(=O)CC1c2ccccc2CCN1S(=O)(=O)c1ccc(F)cc1)Nc1ccccc1 (stereo not given)	1.3	11.2	4.8	0.4	5.5	.	.	.	.
